Screening data as filed in PubChem.
In the library only some 3.2% were active in any assay of this set; here they are far more common.
PLK1 PBD block: PLK1 (human) polo-box domain binding inhibition | P53350 | Plk1 PBD binding of FITC phosphopeptide, fluorescence polarization | Potency, µM, inactives show max response, negative = inhibition, hits mostly inhibitors | 360,000 tested, 2.8% active | AID 720504; note: potency is the fitted concentration of half-maximal effect; series mostly up to about 57 µM; nearly all actives have a fitted effect of over 65% in size
Coupling enz: coupling enzyme interference in Giardia aldolase counter-screen; coupling enzyme system counterscreen, AmpLite Red fluorescence; activity change, negative = inhibition, % at 58.2 µM, hits read low; 290,000 tested, 0.67% active; AID 2472; in the data active = activity change below about -30%
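Fluorescence at 525 nm excitation and 598 nm emission measured inhibition of the coupled detection system without aldolase. Compounds (at 57.5 uM final) were preincubated 10 min at room temperature with coupling enzyme reagent before a 20 min substrate/AmpLite Red step.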
GALK inh: blocks human galactokinase activity; P51570; 270,000 tested, 0.007% active; Purified GALK, Kinase-Glo residual ATP luminescence; Potency, µM (top dose mostly 57.5 µM), inactives show at the highest dose activity change, negative = inhibition, hits mostly inhibitors; note: potency is the fitted concentration of half-maximal effect
Target sequence (P51570 whole entry, looked up): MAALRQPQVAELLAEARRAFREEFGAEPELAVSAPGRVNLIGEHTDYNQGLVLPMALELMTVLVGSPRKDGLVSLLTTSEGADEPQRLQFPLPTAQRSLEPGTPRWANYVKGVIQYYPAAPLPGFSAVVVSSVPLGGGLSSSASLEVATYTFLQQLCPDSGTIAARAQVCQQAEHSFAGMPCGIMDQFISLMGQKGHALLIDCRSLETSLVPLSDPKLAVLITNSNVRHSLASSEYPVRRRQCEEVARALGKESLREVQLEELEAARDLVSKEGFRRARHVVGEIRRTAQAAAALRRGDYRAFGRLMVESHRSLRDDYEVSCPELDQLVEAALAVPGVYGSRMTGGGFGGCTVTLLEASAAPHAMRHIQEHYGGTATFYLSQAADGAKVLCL
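The enzyme phosphorylates galactose (100 uM) using ATP (35 uM); inhibition is detected as higher residual ATP, quantified by bioluminescence after 1 h reaction at room temperature, pH 8.0.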
USP2a block: USP2a (human) protease inhibition; O75604; USP2 core, Ub-CHOP2 coupled fluorogenic reporter, 485/531; Potency, µM (highest dose often 38.3 µM), for the others: at the top dose activity change, negative = inhibition, actives largely listed as inhibitors; 330,000 tested, 0.01% active;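 note: potency is the fitted concentration of half-maximal effect; plate controls were DMSO wells for no effect and full inhibition by NEM control for full effect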
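Cell-free coupled assay: 10nM USP2 core preincubated 30min RT with compound in Tris-HCl pH 8.0/CaCl2/CHAPS buffer, then 25nM Ub-CHOP2 and 25nM reporter substrate; fluorescence (Ex 485/Em 531) read after 60min RT, normalized to NEM inhibition, concentration-response curves fitted.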
VDR inh: vitamin D3 receptor (human) inhibition | P11473 | VDR-SRC2-3 peptide fluorescence polarization, 2 h | Potency, µM, without a hit: max response, negative = inhibition, hits mostly inhibitors | 400,000 tested, 0.93% active; note: potency is the fitted concentration of half-maximal effect
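Fluorescence polarization assay of small-molecule disruption of VDR binding to coregulator peptide SRC2-3. Compounds and controls pin-transferred, then read after 2 h incubation at ambient room temperature.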
USP1-UAF1 inh: USP1/UAF1 (human) deubiquitinase inhibition; O94782; recombinant USP1/UAF1, Ub-Rhodamine cleavage fluorescence; Potency, µM (doses to about 57.1 µM), without a hit: at the top dose activity change, negative = inhibition, hits mostly inhibitors; 390,000 tested, 0.23% active; note: potency is the fitted concentration of half-maximal effect; nearly all actives have a fitted effect of over 60% in size
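1 nM enzyme complex + cpd, 15 min RT; start with Ub-Rho 150nM final; kinetic fluorescence ex 480/em 540, 6 reads q60 s. Buffer 50mM HEPES pH 7.8, 0.5mM EDTA, 0.1 mg/ml BSA, 1mM TCEP, 0.01% Tween-20.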
* marks the source's active call; other numbers are inactive results. Unless noted, calls come from the whole dose curve; as a rule, active = well fitted curve in the direction sought with a large enough effect; inconclusive = small, poorly fitted or top-dose-only effect, or another doubt; inactive = no such curve, though single readings can be large; an effect the other way counts as inactive or inconclusive. Unless noted, % is set by controls: 0 for no effect and ±100 for the full control effect.

`COc1ccc(CNC(=O)c2sc3nc4c(c(C(F)(F)F)c3c2N)CCC4)cc1OC` gave PLK1 PBD block inconclusive, Coupling enz -0.3, GALK inh 1.3%, USP2a block -10.7%, VDR inh 39.8µM* and USP1-UAF1 inh -7.9%.
For Cc1ccc(C(NC(=O)N2CCOCC2)C(Cl)(Cl)Cl)cc1F (centres undefined) the results were PLK1 PBD block 26.7µM*, Coupling enz 1.1, GALK inh -1.7%, USP2a block -0.5%, VDR inh -6.3% and USP1-UAF1 inh -24.6%.
For CCC(O)C1CCN(Cc2cn(Cc3ccccc3)nc2-c2cc3ccccc3o2)CC1 (centres undefined) the results were PLK1 PBD block -8.3%, Coupling enz 1.2, GALK inh -0.3%, USP2a block 0.4%, VDR inh -1.9% and USP1-UAF1 inh -5.2%.
`O=c1c2ccccc2nc(N/N=C/c2c(O)ccc3ccccc23)n1O` gave PLK1 PBD block 29.9µM*, Coupling enz -21.8, GALK inh 1.3%, USP2a block -5.2%, VDR inh 10.4% and USP1-UAF1 inh -10.2%.
O=C(Nc1nc2ccc(F)cc2s1)C1=COCCO1 was read as PLK1 PBD block -14.1%, USP2a block -0.3%, VDR inh -20.6% and USP1-UAF1 inh -5.2%.
Screening Clc1ccccc1-c1nnc2sc(-c3ccc4c(c3)OCO4)nn12 returned PLK1 PBD block 4.74µM*, Coupling enz 5.8, GALK inh 2.0%, USP2a block -0.2%, VDR inh inconclusive and USP1-UAF1 inh -8.1%.
COc1ccc(-c2nc(-c3ccccc3)ncc2S(C)(=O)=O)cc1 was read as PLK1 PBD block 26.7µM*, Coupling enz 1.8, GALK inh -0.8%, USP2a block -1.1%, VDR inh inconclusive and USP1-UAF1 inh -14.4%.
Screening Nc1nnc(CSCc2ccc(Cl)cc2Cl)s1 returned PLK1 PBD block 18.9µM*, Coupling enz 4.4, GALK inh 0.3%, USP2a block 1.0%, VDR inh -26.5% and USP1-UAF1 inh -8.5%.
Cc1ccc(NC(=O)c2ccc3c(c2)CCN3S(C)(=O)=O)cc1C was read as PLK1 PBD block 2.99µM*, Coupling enz -0.6, GALK inh -3.6%, USP2a block 1.2%, VDR inh inconclusive and USP1-UAF1 inh -0.6%.
COc1ccc(NS(=O)(=O)c2ccc(NC(=S)NCC3CCCO3)cc2)cc1 (centres undefined) was read as PLK1 PBD block -20.3%, GALK inh 2.7%, USP2a block -0.2%, VDR inh -4.7% and USP1-UAF1 inh -24.0%.
Screening CCOc1ccccc1NC(=O)CN1CCN(C(=O)C2CCCO2)CC1 (centres undefined) returned PLK1 PBD block -10.8%, GALK inh 6.0%, USP2a block 3.0%, VDR inh 8.5% and USP1-UAF1 inh -16.8%.
`O=C(NCC1CC1)c1ccc(Nc2nc3ccc(Br)cc3[nH]2)cc1` gave PLK1 PBD block 10.6µM*, Coupling enz -2.2, GALK inh -3.5%, USP2a block -0.4%, VDR inh -8.0% and USP1-UAF1 inh -27.7%.
Screening O=C1CCCC(O)=C1C(C#Cc1ccccc1)C1=C(O)CCCC1=O returned PLK1 PBD block 2.38µM*, Coupling enz -2.1, GALK inh 1.4%, USP2a block 3.8%, VDR inh inconclusive and USP1-UAF1 inh -2.3%.
Screening CCOc1ccccc1NC(=O)c1sc2nc(C)cc(C)c2c1N returned VDR inh 8.4% and USP1-UAF1 inh -13.8%.
For CC(=O)c1c(C)oc2c1C(=O)c1ccccc1C2=O the results were PLK1 PBD block -21.5%, Coupling enz -41.3*, GALK inh -0.8%, USP2a block 0.0%, VDR inh -21.7% and USP1-UAF1 inh -14.6%.
`CC1=C(SCc2ccccc2)C(=O)c2ccccc2C1=O` gave PLK1 PBD block 4.74µM*, VDR inh 14.1µM* and USP1-UAF1 inh 15.8µM*.
COc1ccccc1CNC(=O)CCNC(=O)Cn1ccc2ccccc2c1=O was read as PLK1 PBD block 0.2%, Coupling enz 1.2, GALK inh -1.4%, USP2a block 3.1%, VDR inh 2.9% and USP1-UAF1 inh -6.9%.
`Cc1ccc(C(=O)COC(=O)CNC(=O)CNC(=O)c2ccc(C)cc2)cc1` gave PLK1 PBD block -4.3%, Coupling enz 3.3, GALK inh 0.8%, USP2a block -1.0%, VDR inh -23.9% and USP1-UAF1 inh -17.5%.
For Cn1c(=O)n(Cc2ccccc2)c2ccccc21 the results were PLK1 PBD block 0.8%, Coupling enz 4.0, GALK inh -5.6%, USP2a block -0.4%, VDR inh 7.3% and USP1-UAF1 inh -8.8%.
Screening CC(=O)Nc1ccc(SCC(=O)NC(=O)c2ccccc2Br)cc1 returned PLK1 PBD block 29.9µM*, USP2a block -1.0%, VDR inh -22.4% and USP1-UAF1 inh 6.0%.
`Fc1cccc(CSc2nc3ccncc3[nH]2)c1` gave PLK1 PBD block -15.3%, Coupling enz -0.7, USP2a block 3.3%, VDR inh inconclusive and USP1-UAF1 inh -5.0%.
Screening CCC(COC)Oc1cc(NCc2ccccc2)c2ncn(C(C)C)c2c1 (centres undefined) returned PLK1 PBD block inconclusive, USP2a block 4.6%, VDR inh 22.4µM* and USP1-UAF1 inh 12.6µM*.
`COc1ccc(C(=O)c2sc3nc4c(c(C(F)(F)F)c3c2N)CN(C(C)=O)CC4)cc1OC` gave VDR inh -2.0% and USP1-UAF1 inh 39.8µM*.
